Results on 13 compounds are retold here after PubChem BioAssay.

The structures appear in SMILES notation. Calls of active or inactive are those of the source.

The subject of test [1] is Plasmodium falciparum Sir2 (PF13_0152, Sir2A). In words: Plasmodium falciparum Sir2A binding compounds – biochemical, small-molecule microarray, 635 nm fluorescence, primary screen (AID 1098).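 Further: score merges spot fluorescence intensity with its signal-to-noise ratio.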 The conditions noted are these: fluorescence 635 nm, higher = more signal.
Test [2] is described as follows: probe aDKK1 binding to arrayed compounds – biochemical, biotinylated probe, 635/667 nm fluorescence, primary screen (AID 1099).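 Further: score merges 667nm spot fluorescence with signal to noise across triplicate slides; reference of the scale not given here.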 The conditions noted are these: small-molecule microarray, higher = more signal.
Test [3] is described as follows: probe aCHRDL2 binding to arrayed compounds – biochemical, biotinylated probe, 635/667 nm fluorescence, primary screen (AID 1100). The following applies: small-molecule microarray, higher = more signal.
The nature of test [4]: change in splice reporter luminescence, either direction, cell-based, HEK293, spliceosome inhibition project, primary screen (AID 1101).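 Further: HEK293 cells carrying a splicing-competent luciferase reporter gene; test concentration not given here.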 The following applies: HEK293 splicing luciferase reporter, 24 h, higher = more signal, called active from +8 up or from −8 down.
Test [5] concerns the target Fibroblast growth factor 10 (Homo sapiens) (UniProt O15520). In words: compounds binding fibroblast growth factor 10 – biochemical, small-molecule microarray, 635 nm fluorescence, primary screen (AID 1102). The conditions noted are these: FGF10 binding, fluorescence 635 nm, higher = more signal.
Test [6] deals with glycogen synthase kinase-3 (GSK3A per assay name; protocol says GSK3B). In words: compounds binding glycogen synthase kinase-3 – biochemical, small-molecule microarray, 635 nm fluorescence, GSK3A, primary screen (AID 1103). Further: the record names both GSK3A and GSK3B. The conditions noted are these: fluorescence 635 nm, higher = more signal.
Test [7] addresses Epidermal growth factor receptor (Homo sapiens) (UniProt P00533). The test can be described thus: compounds binding epidermal growth factor receptor – biochemical, small-molecule microarray, 635 nm fluorescence, primary screen (AID 1104).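 Further: score merges 667 nm emission intensity with spot signal to noise over triplicate slides.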 The conditions noted are these: EGFR binding, higher = more signal.
Test [8] deals with Follistatin-related protein 3 (Homo sapiens) (UniProt O95633). In words: compounds binding follistatin-related protein 3 – biochemical, small-molecule microarray, 635 nm fluorescence, primary screen (AID 1105).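 Further: score merges emission near 667 nm and signal to noise per printed spot across three slides.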 The conditions noted are these: FSTL3 binding, higher = more signal.
Sequence of Follistatin-related protein 3 (Homo sapiens) (O95633 whole entry, looked up): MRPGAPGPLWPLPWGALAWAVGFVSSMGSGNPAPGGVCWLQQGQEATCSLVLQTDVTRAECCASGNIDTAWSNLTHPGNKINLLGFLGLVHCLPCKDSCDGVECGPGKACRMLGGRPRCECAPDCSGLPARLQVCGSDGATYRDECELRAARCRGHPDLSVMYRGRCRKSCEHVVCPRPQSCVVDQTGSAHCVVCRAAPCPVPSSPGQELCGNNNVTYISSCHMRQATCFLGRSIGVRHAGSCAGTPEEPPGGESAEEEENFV
The target in test [9] is Dickkopf-related protein 1 (Homo sapiens) (UniProt O94907). In words: small molecules binding DKK1 protein – biochemical, small-molecule microarray, 635 nm fluorescence scan, primary screen (AID 1106).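 Further: score merges emission near 667 nm with signal to noise over three replicate slides.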 The conditions noted are these: higher = more signal.
Sequence of Dickkopf-related protein 1 (Homo sapiens) (O94907 whole entry, looked up): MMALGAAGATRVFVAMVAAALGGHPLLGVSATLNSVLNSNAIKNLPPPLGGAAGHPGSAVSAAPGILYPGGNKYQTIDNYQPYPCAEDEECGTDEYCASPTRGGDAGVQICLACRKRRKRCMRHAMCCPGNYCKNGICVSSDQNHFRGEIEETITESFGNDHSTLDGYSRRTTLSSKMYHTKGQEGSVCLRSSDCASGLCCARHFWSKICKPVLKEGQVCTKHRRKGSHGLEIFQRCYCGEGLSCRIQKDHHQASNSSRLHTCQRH
Test [10] relates to Inhibin beta A chain (activin A). In words: small molecules binding activin A – biochemical, small-molecule microarray, 635 nm fluorescence scan, primary screen (AID 1107).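 Further: mouse activin A protein probed at 4.33 µg/mL on printed slides; score merges bound-protein fluorescence near 667 nm with spot signal-to-noise.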 The conditions noted are these: INHBA, higher = more signal.

Sequence of Epidermal growth factor receptor (Homo sapiens) (P00533 whole entry, looked up): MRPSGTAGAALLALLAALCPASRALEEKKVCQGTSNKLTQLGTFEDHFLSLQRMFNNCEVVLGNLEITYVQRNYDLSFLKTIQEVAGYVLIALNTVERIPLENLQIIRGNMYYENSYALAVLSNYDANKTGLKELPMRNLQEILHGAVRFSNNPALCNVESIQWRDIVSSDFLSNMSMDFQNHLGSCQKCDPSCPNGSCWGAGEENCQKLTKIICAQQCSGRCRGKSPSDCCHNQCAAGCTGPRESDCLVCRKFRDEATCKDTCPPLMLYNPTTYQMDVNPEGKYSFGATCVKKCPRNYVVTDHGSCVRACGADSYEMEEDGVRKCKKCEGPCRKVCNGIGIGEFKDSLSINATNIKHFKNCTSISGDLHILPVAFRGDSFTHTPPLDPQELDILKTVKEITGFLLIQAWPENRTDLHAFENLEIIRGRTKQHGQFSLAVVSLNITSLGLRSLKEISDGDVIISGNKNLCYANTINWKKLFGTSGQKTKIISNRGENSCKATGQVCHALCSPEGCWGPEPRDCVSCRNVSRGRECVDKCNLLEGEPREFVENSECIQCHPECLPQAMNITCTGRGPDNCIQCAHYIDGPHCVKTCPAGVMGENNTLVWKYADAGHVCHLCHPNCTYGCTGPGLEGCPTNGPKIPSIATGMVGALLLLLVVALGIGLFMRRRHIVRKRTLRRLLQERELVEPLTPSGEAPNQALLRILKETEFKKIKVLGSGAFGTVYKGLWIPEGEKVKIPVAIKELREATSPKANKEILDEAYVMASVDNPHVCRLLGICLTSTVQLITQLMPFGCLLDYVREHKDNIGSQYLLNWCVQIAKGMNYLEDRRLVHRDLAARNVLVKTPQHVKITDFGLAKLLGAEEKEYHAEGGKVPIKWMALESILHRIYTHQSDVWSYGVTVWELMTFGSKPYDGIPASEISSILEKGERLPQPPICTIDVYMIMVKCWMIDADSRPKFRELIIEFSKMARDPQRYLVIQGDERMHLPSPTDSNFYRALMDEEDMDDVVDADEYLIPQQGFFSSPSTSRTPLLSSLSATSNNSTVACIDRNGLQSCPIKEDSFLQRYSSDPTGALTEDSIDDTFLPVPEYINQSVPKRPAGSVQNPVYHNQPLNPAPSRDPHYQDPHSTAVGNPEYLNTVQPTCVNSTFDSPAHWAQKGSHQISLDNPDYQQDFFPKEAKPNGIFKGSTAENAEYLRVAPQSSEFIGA
Sequence of Fibroblast growth factor 10 (Homo sapiens) (O15520 whole entry, looked up): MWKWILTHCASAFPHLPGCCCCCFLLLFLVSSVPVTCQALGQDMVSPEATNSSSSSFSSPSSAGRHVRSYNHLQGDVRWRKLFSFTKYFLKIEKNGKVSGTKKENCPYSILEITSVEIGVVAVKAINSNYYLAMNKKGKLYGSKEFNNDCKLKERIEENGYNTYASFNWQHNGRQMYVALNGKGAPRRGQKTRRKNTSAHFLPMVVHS

As for `C=C[C@@H](COC(=O)OC(C)(C)C)N(Cc1ccc(OC)cc1)S(=O)(=O)c1ccc(Br)cc1`, the composite z-score was 0.487 in test [1]; -0.189 in [2]; 0.166 in test [3]; 0.541 in test [5]; 0.632 in test [6]; 0.691 in [7]. Also, the composite z-score in [8] amounted to 1; in test [9] it was 0.513; in test [10], 0.841. Also, the z-score in test [4] is 0.255 (inactive).

Take `O=C(c1ccccc1)N1C(=O)[C@@]2(Cc3ccccc31)N=C(c1ccc(OCCCO)cc1)O[C@H]2c1ccccc1`: the composite z-score is 1.64 in [1]; 1 in [2]; 0.965 in test [3]; 1.06 in [5]; 1.33 in test [6]; 0.782 in [7]. Moreover, the composite z-score in test [8] was determined as 1.22; in test [9], 0.973; in [10], 0.992. Besides, the z-score in test [4] was -0.663 (inactive).

Consider `[N-]=[N+]=NCc1ccccc1C[C@]1(C(=O)N2CCCCC2)N=C(c2ccc(OCCCO)cc2)O[C@H]1c1ccccc1N=[N+]=[N-]`, for which the composite z-score in test [1] came out at 0.711; in [2], 1.1; in test [3], 1.19; in [5] it was 0.55; in test [6], 0.998; in test [7], 0.26. Moreover, the composite z-score in test [8] was 0.308; in [9], -0.5; in test [10], 1.36. The z-score in test [4] was -1.01 (inactive).

On to `COc1ccc(C(O)C2C=CC3C(=O)N(Cc4ccccc4)C(=O)C3N2n2cnnc2)cc1OCc1ccccc1` (stereo not given), for which the composite z-score in test [1] was 0.504; in test [2] it was -0.0756; in test [3], 0.432; in [5], -0.245; in [6], 0.332; in test [7] it was -0.283. The composite z-score in test [8] is 0.308; in test [9], -0.192; in test [10], 0.586. In test [4], the z-score was -1.91 (inactive).

For the compound `CC1(C)C2C=C(C(O)C3C=CC4C(=O)NC(=O)C4N3Nc3ccc(Cl)cc3Cl)C[C@@H]1C2` (stereo not given in full), the composite z-score in [1] came out at 0.213; in test [2], 1.05; in test [3] it was 1.16; in [5], 0.808; in test [6], 0.0644; in [7] it was 0.27. Moreover, the composite z-score was 0.745 in [8], -0.214 in test [9] and 1.08 in test [10]. Besides, in test [4], the z-score is 2.5 (inactive).

For the compound `Cc1ccc(S[C@]2(C(=O)NC3CC3)CC(=O)N(Cc3ccccc3)[C@@H]2c2ccc(CO)cc2I)cc1`, the composite z-score in [1] was 0.562; in test [2] it was 0.0491; in [3], 0.717; in [5] it was -0.794; in [6] it was -0.281; in test [7] it was -1.34. Besides, the figures for the composite z-score in test [8], in [9] and in test [10] were -1.37, -1.59 and 0.5, respectively. The z-score in test [4] is -1.21 (inactive).

As for `C=CCNC(=O)[C@@H]1[C@H]2C(=O)O[C@H](c3ccccc3)[C@H](c3ccccc3)N2[C@H](c2ccc(OCCO)cc2)[C@@]12C(=O)Nc1ccc(C#CCC(C(=O)OC)C(=O)OC)cc12`, the composite z-score in test [1] was 1.7; in test [2], 0.264; in [3], 0.171; in [5] it was 1.23; in test [6], 1.27; in test [7] it was -0.122. The composite z-score in test [8] stood at 0.753; in test [9], 0.335; in [10] it was 0.614. Moreover, the z-score in [4] was -0.646 (inactive).

With `CN(C)CCCCCCNC(=O)[C@@H]1C[C@@H]2C(=O)N[C@@H](Cc3ccccc3)C(=O)N2[C@@H]1c1ccc(O)cc1`, the composite z-score in [1] was 1.51; in [2], 0.026; in test [3], -0.127; in [5], 1.06; in test [6] it was 1.35; in [7], 1.37. Further, the composite z-score in test [8] came out at 1.44; in [9], 1.38; in [10] it was 1.41. Further, the z-score in test [4] is -0.926 (inactive).

For the compound `COC(=O)[C@@]1(Cc2ccc(OC)cc2)[C@H]2c3cc(C(=O)N(C)C)n(Cc4ccc(S(C)(=O)=O)cc4)c3C[C@H]2CN1C(=O)c1ccccc1`, the composite z-score in test [1] is 1.29; in test [2], 0.511; in test [3], 0.573; in test [5] it was -0.0911; in [6] it was 0.904; in test [7], -0.0743. The composite z-score in [8] worked out at 1.08; in [9], 0.0527; in test [10] it was 1.16. In addition, the z-score in [4] is -0.109 (inactive).

Turning to `C=C(COC)/C(=C/C[C@H](OC(C)=O)c1ccc(CO)o1)c1cc(C(=O)OC)ccc1OC`, the composite z-score in test [1] is 1.12; in [2] it was 0.667; in test [3] it was -0.201; in test [5], 0.483; in [6] it was -0.0434; in test [7] it was -0.173. Besides, the composite z-score in [8] is -0.0145; in test [9] it was -0.164; in test [10], 1.32. For the same compound, the z-score in [4] is -0.0994 (inactive).

Turning to `O=C1C[C@@](C(=O)NCCN2CCOCC2)(c2ccc([N+](=O)[O-])cc2)[C@@H](c2ccc(CO)cc2I)N1CC12CC3CC(CC(C3)C1)C2`, the composite z-score is 1.29 in test [1]; -0.174 in test [2]; 0.283 in [3]; 1.33 in test [5]; 1.3 in test [6]; 0.545 in test [7]. Besides, the composite z-score in test [8] was 1.03; in test [9] it was 0.324; in test [10] it was -0.0038. In addition, in test [4], the z-score is -3.38 (inactive).

As to `COC(=O)[C@@]1(Cc2ccc(OC)cc2)[C@H]2c3cc(C(=O)N4CCCC4)n(Cc4ccc(C)c(F)c4F)c3C[C@H]2CN1C(=O)c1ccccc1`, the composite z-score in test [1] is 1.05; in test [2], 1.09; in test [3] it was 1.33; in test [5], 0.791; in [6], 1.29; in test [7], -0.139. The composite z-score in test [8] is 1.18; in [9], -0.602; in test [10], 0.702. The z-score in test [4] is -0.282 (inactive).

With `COCCOC(=O)N1C(=O)[C@@]2(c3cc(C#Cc4ccc(OC)cc4)ccc31)[C@H](c1ccccc1OCCO)N1[C@H](c3ccccc3)[C@H](c3ccccc3)OC(=O)[C@H]1[C@@H]2C(=O)NC[C@H](O)c1ccccc1`, the composite z-score in test [1] worked out at 1.23; in test [2], 0.201; in [3], 0.145; in [5], 1.14; in test [6] it was 0.748; in test [7] it was 0.544. The composite z-score in test [8] stood at 1.43; in test [9] it was 0.696; in [10], 0.53. In [4], the z-score was -0.352 (inactive).
